Source: paper PMC7862700, “An all-to-all approach to the identification of sequence-specific readers for epigenetic DNA modifications on cytosine”

Tests used:
Test in all cases: DAPPL (digital affinity profiling via proximity ligation, sequencing); 10 mM Tris-HCl pH 7.5, 50 mM NaCl, 1 mM DTT, 4% glycerol, room temperature, 30 min; GST-TFs on glutathione beads, 16-mer random dsDNA library, 0.1% formaldehyde crosslink after washing; high values mean tight binding
Details in all cases: protein: recombinant; tags: N-terminal GST; dsDNA, one strand shown
[1] = target: T1, FLI1 (Homo sapiens, UniProt Q01543 1-452)
T1 sequence: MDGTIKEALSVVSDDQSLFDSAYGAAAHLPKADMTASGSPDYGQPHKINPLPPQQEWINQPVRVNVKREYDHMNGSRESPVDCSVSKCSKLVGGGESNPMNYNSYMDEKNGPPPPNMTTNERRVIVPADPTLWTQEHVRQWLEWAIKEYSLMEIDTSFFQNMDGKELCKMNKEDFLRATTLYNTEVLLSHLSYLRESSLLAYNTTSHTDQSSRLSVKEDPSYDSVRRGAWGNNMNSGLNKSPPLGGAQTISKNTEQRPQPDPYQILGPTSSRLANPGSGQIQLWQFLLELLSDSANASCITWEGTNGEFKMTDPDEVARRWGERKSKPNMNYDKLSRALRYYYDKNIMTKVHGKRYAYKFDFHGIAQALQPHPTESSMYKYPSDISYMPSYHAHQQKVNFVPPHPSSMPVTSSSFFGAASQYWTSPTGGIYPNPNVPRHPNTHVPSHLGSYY
Summary of the method: (§1)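 Human transcription factors fused to GST were expressed in yeast, captured on glutathione beads, given DNA barcodes and pooled with a GST-only negative control. Pools were incubated with 200 nmole of a 16-mer random double-stranded DNA library in Tris/NaCl/DTT/glycerol buffer at room temperature for 30 min. They were then washed, crosslinked with 0.1% formaldehyde, proximity-ligated (BsaI/T4 ligase, 1 h, 37 °C), PCR-amplified and sequenced on an Illumina NextSeq500. Binding signal is each 6-mer's read frequency for a factor divided by its frequency for the GST control.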

[2] = target: T2, ELK1 (Homo sapiens, UniProt P19419 1-428)
T2 sequence: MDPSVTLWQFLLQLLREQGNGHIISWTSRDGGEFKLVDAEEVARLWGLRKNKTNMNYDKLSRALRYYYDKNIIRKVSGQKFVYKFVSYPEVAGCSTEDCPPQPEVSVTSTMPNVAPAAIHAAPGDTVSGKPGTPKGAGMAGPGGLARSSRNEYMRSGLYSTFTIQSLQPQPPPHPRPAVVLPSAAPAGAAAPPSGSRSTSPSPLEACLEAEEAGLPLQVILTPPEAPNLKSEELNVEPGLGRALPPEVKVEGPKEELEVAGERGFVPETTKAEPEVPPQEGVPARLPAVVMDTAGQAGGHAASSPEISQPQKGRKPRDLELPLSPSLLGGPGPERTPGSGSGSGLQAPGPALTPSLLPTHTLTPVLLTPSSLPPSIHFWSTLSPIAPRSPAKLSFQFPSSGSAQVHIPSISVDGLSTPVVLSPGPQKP
Summary of the method: as §1

[3] = target: T3, GABPA (Homo sapiens, UniProt Q06546 1-454)
T3 sequence: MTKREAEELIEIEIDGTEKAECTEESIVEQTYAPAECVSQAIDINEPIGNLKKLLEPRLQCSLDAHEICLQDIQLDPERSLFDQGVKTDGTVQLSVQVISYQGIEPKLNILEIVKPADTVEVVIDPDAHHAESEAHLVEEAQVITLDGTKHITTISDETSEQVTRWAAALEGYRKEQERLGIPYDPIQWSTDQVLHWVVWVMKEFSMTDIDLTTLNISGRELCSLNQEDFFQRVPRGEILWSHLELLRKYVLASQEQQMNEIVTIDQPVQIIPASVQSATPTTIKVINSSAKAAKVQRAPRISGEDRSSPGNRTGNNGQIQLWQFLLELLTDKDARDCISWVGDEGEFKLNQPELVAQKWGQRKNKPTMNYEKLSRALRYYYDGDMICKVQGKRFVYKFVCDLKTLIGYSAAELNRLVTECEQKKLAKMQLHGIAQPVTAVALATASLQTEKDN
Summary of the method: as §1

[4] = target: T4, ERG (Homo sapiens, UniProt P11308 1-479)
T4 sequence: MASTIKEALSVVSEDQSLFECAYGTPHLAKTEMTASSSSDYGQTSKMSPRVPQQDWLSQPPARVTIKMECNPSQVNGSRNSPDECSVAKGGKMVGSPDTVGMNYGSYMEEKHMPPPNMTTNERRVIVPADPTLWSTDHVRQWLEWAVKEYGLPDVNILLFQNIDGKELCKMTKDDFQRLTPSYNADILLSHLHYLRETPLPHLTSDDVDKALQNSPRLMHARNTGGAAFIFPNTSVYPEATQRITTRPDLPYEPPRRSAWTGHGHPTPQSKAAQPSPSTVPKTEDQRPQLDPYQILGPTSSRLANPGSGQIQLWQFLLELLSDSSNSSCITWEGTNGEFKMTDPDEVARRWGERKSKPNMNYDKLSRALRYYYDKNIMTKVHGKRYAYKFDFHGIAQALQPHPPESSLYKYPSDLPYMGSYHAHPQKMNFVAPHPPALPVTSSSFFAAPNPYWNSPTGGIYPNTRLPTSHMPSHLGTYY
Summary of the method: as §1

[5] = target: ELF1 (Homo sapiens, UniProt P32519 1-619)
Sequence of ELF1 (P32519 whole entry): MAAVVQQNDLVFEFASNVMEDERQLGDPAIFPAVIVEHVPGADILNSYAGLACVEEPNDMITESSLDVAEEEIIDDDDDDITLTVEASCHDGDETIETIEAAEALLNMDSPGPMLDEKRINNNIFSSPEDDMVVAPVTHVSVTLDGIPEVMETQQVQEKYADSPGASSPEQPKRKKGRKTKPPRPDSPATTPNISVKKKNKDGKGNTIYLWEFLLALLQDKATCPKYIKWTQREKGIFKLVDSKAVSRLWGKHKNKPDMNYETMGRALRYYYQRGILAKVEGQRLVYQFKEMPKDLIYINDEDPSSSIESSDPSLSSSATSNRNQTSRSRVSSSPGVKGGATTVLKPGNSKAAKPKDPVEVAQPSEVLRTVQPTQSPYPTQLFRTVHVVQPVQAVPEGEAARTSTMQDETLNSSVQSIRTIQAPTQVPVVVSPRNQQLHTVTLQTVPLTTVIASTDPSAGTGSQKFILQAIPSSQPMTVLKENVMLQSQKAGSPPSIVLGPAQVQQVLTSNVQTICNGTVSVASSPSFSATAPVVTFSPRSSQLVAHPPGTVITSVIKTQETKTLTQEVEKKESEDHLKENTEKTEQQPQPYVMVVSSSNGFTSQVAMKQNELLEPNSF
Summary of the method: as §1

[6] = target: T5, EHF (Homo sapiens, UniProt Q9NZC4 1-300)
T5 sequence: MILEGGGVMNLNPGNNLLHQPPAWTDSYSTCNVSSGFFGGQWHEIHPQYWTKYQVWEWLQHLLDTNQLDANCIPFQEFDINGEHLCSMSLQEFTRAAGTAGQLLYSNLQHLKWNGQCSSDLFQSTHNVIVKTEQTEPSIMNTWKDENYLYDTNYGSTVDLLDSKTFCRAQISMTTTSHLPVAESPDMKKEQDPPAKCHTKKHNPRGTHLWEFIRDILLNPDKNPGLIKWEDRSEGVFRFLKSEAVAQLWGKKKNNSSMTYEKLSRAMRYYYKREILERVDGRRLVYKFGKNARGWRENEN
Summary of the method: as §1

[7] = target: SPI1 (Homo sapiens, UniProt P17947 1-270)
Summary of the method: as §1

[8] = target: SPIB (Homo sapiens, UniProt Q01892 1-262)
Sequence of SPIB (Q01892 whole entry): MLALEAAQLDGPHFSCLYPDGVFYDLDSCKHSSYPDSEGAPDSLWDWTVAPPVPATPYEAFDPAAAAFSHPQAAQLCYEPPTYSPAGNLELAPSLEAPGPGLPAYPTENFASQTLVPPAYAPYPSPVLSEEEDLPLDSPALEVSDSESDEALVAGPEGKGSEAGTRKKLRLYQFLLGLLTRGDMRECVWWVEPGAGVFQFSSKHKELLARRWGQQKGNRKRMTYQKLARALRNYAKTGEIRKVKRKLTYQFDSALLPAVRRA
Summary of the method: as §1

[9] = target: T6, ELK3 (Homo sapiens, UniProt P41970 1-407)
T6 sequence: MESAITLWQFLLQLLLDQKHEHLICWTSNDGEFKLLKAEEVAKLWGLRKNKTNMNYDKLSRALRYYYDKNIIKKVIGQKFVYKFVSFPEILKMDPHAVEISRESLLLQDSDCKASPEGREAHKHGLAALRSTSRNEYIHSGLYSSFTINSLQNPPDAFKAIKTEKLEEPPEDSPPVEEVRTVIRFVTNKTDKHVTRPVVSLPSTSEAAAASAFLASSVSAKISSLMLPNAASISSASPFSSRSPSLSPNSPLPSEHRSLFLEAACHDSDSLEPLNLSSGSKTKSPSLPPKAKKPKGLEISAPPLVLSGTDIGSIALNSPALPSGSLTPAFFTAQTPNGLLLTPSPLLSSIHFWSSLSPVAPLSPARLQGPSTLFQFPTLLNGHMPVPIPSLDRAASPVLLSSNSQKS
Summary of the method: as §1

[10] = target: T7, FEV (Homo sapiens, UniProt Q99581 1-238)
T7 sequence: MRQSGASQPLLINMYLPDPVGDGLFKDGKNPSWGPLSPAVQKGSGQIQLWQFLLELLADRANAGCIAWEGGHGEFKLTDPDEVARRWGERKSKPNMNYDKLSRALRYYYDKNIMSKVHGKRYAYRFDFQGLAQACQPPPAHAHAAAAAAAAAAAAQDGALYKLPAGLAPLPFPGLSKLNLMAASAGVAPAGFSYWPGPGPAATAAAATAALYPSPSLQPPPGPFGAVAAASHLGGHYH
Summary of the method: as §1

[11] = target: ETV5 (Homo sapiens, UniProt P41161 1-510)
Sequence of ETV5 (P41161 whole entry): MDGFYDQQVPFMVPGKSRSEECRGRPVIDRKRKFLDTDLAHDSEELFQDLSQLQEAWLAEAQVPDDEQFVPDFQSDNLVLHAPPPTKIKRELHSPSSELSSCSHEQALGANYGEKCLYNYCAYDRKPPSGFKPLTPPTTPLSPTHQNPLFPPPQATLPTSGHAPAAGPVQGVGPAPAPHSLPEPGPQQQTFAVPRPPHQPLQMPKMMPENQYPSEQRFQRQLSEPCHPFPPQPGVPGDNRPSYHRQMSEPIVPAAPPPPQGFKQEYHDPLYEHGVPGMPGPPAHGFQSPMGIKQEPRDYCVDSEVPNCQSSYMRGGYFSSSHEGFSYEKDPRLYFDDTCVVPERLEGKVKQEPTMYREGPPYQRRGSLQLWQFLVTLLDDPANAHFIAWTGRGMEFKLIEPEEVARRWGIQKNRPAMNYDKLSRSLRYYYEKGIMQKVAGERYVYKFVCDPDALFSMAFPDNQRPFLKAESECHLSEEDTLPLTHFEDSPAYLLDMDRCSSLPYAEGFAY
Summary of the method: as §1

[12] = target: T8, SPIC (Homo sapiens, UniProt Q8N5J4 1-248)
T8 sequence: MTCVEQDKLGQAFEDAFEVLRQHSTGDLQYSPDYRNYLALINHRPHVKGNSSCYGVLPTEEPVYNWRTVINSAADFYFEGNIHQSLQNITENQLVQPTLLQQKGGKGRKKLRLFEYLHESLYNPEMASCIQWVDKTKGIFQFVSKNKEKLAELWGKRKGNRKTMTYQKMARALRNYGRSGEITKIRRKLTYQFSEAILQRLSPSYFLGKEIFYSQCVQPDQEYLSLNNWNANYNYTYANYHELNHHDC
Summary of the method: as §1

[13] = target: ELF4 (Homo sapiens, UniProt Q99607 1-663)
Sequence of ELF4 (Q99607 whole entry): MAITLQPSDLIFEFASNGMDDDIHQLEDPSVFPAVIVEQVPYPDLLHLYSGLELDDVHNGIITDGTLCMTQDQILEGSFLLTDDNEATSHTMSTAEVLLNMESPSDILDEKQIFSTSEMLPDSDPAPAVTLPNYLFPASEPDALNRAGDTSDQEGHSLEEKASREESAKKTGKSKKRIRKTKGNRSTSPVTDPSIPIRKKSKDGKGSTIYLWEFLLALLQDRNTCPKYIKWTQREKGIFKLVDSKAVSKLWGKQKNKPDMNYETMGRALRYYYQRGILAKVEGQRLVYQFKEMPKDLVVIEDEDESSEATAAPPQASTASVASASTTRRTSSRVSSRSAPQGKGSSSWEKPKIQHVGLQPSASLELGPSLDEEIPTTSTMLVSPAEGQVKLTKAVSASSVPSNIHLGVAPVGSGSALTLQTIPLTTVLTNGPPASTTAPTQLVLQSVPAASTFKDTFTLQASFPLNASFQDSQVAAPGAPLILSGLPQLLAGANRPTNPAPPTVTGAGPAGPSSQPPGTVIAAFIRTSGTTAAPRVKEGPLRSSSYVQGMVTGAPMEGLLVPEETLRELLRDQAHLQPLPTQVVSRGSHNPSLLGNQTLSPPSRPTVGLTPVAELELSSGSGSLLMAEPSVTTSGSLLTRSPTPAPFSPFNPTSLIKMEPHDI
Summary of the method: as §1

[14] = target: T9, ELK4 (Homo sapiens, UniProt P28324-2 1-405)
T9 sequence: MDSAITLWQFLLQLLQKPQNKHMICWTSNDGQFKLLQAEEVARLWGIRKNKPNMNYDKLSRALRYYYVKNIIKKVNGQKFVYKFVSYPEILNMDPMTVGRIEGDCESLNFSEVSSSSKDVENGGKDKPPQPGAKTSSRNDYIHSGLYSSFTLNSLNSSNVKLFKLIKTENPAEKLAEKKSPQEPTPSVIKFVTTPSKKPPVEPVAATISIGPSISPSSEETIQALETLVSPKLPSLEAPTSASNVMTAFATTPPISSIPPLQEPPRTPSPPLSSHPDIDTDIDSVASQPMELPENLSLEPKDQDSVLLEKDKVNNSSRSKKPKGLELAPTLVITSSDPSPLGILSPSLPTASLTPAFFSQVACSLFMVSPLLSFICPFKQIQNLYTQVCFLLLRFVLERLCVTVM
Summary of the method: as §1

[15] = target: T10, ETV2 (Homo sapiens, UniProt O00321 1-342)
T10 sequence: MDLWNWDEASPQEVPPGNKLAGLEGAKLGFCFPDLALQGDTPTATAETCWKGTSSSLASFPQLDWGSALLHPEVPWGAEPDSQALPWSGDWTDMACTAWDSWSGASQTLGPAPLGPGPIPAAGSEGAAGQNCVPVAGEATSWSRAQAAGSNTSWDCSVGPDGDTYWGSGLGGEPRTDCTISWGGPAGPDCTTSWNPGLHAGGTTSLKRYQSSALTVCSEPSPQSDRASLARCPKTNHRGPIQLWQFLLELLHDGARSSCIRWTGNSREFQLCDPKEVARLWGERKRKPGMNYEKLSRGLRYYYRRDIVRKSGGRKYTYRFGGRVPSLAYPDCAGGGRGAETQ
Summary of the method: as §1

[16] = target: T11, ELF3 (Homo sapiens, UniProt P78545 1-371)
T11 sequence: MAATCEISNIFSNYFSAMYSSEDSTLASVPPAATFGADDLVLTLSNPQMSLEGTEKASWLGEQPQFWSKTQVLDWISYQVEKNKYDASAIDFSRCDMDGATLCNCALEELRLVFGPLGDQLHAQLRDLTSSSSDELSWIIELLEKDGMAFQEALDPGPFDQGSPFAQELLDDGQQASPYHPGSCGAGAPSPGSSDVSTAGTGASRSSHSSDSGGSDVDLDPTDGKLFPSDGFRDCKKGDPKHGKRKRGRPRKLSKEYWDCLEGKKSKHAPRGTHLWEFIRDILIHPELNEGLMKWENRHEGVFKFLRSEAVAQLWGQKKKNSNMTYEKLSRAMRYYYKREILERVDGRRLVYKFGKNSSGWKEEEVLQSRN
Summary of the method: as §1

[17] = target: ETV1 (Homo sapiens, UniProt P50549 1-477)
Sequence of ETV1 (P50549 whole entry): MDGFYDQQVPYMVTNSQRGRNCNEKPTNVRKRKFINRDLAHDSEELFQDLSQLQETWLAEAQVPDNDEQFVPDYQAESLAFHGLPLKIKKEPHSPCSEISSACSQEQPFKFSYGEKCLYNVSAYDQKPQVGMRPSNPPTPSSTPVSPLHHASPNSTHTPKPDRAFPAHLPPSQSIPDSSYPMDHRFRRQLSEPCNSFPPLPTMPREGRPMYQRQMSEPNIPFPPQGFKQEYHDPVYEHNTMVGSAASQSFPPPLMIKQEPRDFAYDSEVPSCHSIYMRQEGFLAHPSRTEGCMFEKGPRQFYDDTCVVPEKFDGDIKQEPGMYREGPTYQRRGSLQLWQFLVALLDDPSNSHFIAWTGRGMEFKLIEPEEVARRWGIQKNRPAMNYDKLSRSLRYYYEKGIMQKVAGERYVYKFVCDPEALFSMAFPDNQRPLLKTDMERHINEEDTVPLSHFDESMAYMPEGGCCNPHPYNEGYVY
Summary of the method: as §1

| Sequence | binding signal [1] | binding signal [2] | binding signal [3] | binding signal [4] | binding signal [5] | binding signal [6] | binding signal [7] | binding signal [8] | binding signal [9] | binding signal [10] | binding signal [11] | binding signal [12] | binding signal [13] | binding signal [14] | binding signal [15] | binding signal [16] | binding signal [17] |
| --- | --- | --- | --- | --- | --- | --- | --- | --- | --- | --- | --- | --- | --- | --- | --- | --- | --- |
| CATGCC | 1.18 fold enrichment (6-mer frequency, TF over GST control) | 1.17 fold enrichment (6-mer frequency, TF over GST control) | 1.09 fold enrichment (6-mer frequency, TF over GST control) | 1.1 fold enrichment (6-mer frequency, TF over GST control) | 1.16 fold enrichment (6-mer frequency, TF over GST control) | 1.16 fold enrichment (6-mer frequency, TF over GST control) | 1.09 fold enrichment (6-mer frequency, TF over GST control) | 1.11 fold enrichment (6-mer frequency, TF over GST control) | 1.06 fold enrichment (6-mer frequency, TF over GST control) | 1.13 fold enrichment (6-mer frequency, TF over GST control) | 1.13 fold enrichment (6-mer frequency, TF over GST control) | 1.16 fold enrichment (6-mer frequency, TF over GST control) | 1.16 fold enrichment (6-mer frequency, TF over GST control) | 1.17 fold enrichment (6-mer frequency, TF over GST control) | 1.08 fold enrichment (6-mer frequency, TF over GST control) | 1.13 fold enrichment (6-mer frequency, TF over GST control) | 1.12 fold enrichment (6-mer frequency, TF over GST control) |
| ACACAA | 1.14 fold enrichment (6-mer frequency, TF over GST control) | 1.17 fold enrichment (6-mer frequency, TF over GST control) | 1.12 fold enrichment (6-mer frequency, TF over GST control) | 1.17 fold enrichment (6-mer frequency, TF over GST control) | 1.23 fold enrichment (6-mer frequency, TF over GST control) | 1.21 fold enrichment (6-mer frequency, TF over GST control) | 1.17 fold enrichment (6-mer frequency, TF over GST control) | 1.21 fold enrichment (6-mer frequency, TF over GST control) | 1.19 fold enrichment (6-mer frequency, TF over GST control) | 1.17 fold enrichment (6-mer frequency, TF over GST control) | 1.19 fold enrichment (6-mer frequency, TF over GST control) | 1.22 fold enrichment (6-mer frequency, TF over GST control) | 1.17 fold enrichment (6-mer frequency, TF over GST control) | 1.05 fold enrichment (6-mer frequency, TF over GST control) | 1.1 fold enrichment (6-mer frequency, TF over GST control) | 1.11 fold enrichment (6-mer frequency, TF over GST control) | 1.14 fold enrichment (6-mer frequency, TF over GST control) |
